Screening data as filed in PubChem BioAssay.
TRHR agonist = TRH receptor (human) agonism | 360,000 compounds, 0.18% hits | activation, % at 2 µM | P34981 | TRHR cells, calcium flux fluo-8, FDSS agonist mode
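Fluo-8-loaded TRHR cells; 10 s baseline, compound added, kinetic Ca2+ fluorescence read 1/s, agonist mode.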
D1 antag = human D1 dopamine receptor antagonism; P21728; HEK293 TREx D1 cells, calcium flux, dopamine EC80; stronger effect = lower value; activity change, negative = inhibition, % at 10 µM; 360,000 compounds, 3.2% hits; AID 504652; in the data active = activity change below about -30%
Target sequence (P21728 whole entry, looked up): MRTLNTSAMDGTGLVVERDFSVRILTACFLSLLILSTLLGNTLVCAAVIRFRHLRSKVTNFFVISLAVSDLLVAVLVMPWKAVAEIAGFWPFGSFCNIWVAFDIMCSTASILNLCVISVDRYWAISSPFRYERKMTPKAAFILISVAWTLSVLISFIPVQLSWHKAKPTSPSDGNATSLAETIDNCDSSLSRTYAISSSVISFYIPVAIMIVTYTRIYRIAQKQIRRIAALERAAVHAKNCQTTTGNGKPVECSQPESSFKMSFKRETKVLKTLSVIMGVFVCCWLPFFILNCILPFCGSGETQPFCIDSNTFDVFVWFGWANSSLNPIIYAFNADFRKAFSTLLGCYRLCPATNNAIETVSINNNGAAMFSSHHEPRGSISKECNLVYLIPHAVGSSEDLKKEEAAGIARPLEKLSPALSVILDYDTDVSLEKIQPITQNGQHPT
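Cells carrying a force-coupled, tetracycline-inducible human D1 receptor report calcium flux. Each well gets a 10 s baseline, compound with 180 s monitoring, then an EC80 dopamine stimulus with a second 180 s kinetic read.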
D1 PAM = potentiators of human D1 dopamine receptor; potentiation, % at 10 µM; AID 504651; P21728; HEK293 TREx D1 cells, calcium flux, dopamine EC20 potentiation; 360,000 compounds, 0.036% hits; in the data active = potentiation above about 30%
D1 ag = human D1 receptor agonism | AID 504660 | activation, % at 2 µM | HEK293 T-REx D1 cells, calcium flux, agonist mode | P21728 | 360,000 compounds, 1% hits
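Inducible HEK293 T-REx D1 cells, force-coupled to calcium signalling, were plated at 4000 cells/well with tetracycline and held overnight at 30 C. After no-wash calcium dye loading, compound-evoked calcium rise over 180 s flagged agonists.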
TRHR PAM = allosterically enhances the human TRH receptor; AID 493056; enhancement, % at 2 µM; P34981; TRHR cells, fluo-8 calcium fluorescence, EC20 TRH enhancement; 360,000 compounds, 0.66% hits; in the data active = enhancement above about 30%
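Enhancer read-out: after compound pinning and an initial kinetic agonist-mode read, an EC20 of TRH (10 nM final) was injected and fluo-8 calcium signal (Ex 480/Em 530) followed at 1 s/cycle for 100 cycles in TRHR-expressing cells.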
Hits are given with their value; i = inactive; nt = no result shown; ! = repeats disagree. An excerpt weighted towards active compounds, which were near 4.6% of everything screened. Rule as the data show it, unless noted: active = activation above about 30%; inactive = the rest.

SMILES	TRHR agonist	D1 antag	D1 PAM	D1 ag	TRHR PAM
CCOC(=O)NC(=O)c1cn(Nc2ncc(C(F)(F)F)cc2Cl)c(=O)[nH]c1=O	i	i	i	i	i
COc1ccc(C)cc1NC(=O)N1CCN(c2cc(-c3noc(C)n3)ccc2C)CC1	i	i	i	i	i
NNC(=O)C(C(=O)OCc1ccccc1)c1ccccc1 (stereo not given)	i	i	i	i	i
COc1cccc(NC(=O)N(Cc2cc3cc(C)cc(C)c3[nH]c2=O)CC2COCCO2)c1 (stereo not given)	i	-32	i	i	i
CN(Cc1nc(Cc2ccccc2F)no1)CC1(N2CCOCC2)CCCCC1	i	i	i	i	i
Cc1nn(C(C)C(=O)N2CCN(c3ccc(Cl)cc3)CC2)c(=O)c2cc3occc3n12 (stereo not given)	i	i	i	i	i
Cc1cc(NS(=O)(=O)c2ccc(NC(=O)COc3ccc(Br)cc3C)cc2)no1	i	i	i	i	i
CCN(c1ccccc1)S(=O)(=O)c1ccc(Cl)c(NC(=O)COC(=O)C2CC2C)c1 (stereo not given)	i	-31	i	i	i
CCOc1ccc(CCNC(=O)c2cccc(NC3=NC4CS(=O)(=O)CC4S3)c2)cc1 (stereo not given)	i	i	i	i	34
O=C1c2cccc3c(N4CCCCC4)ccc(c23)C(=O)N1c1cccc(O)c1	73	i	i	300	i
CCC1Sc2ccc(S(=O)(=O)Nc3ccc(OC)cc3)cc2NC1=O (stereo not given)	i	-36	i	30	i
Clc1ccc(OCc2nc(-c3ccc(Br)o3)no2)cc1	i	-40	i	i	i
Cc1ccc(N(CC(=O)N2CCN(c3cccc(C)c3C)CC2)S(=O)(=O)c2c(C)nn(C)c2C)cc1	i	-43	i	i	i
C=CCSc1ncc(-c2ccccc2)cn1	i	-31	i	i	i
CCOC(=O)c1ccccc1NC(=O)Cn1c2ncccc2c(=O)n1-c1ccccc1	i	i	i	i	i
CCOC(=O)C(=O)Nc1ccc(Oc2ccccc2)cc1	i	-33.5	i	i	i
Cc1cc(NS(=O)(=O)c2ccc(NC(=O)/C=C/c3ccc(Br)cc3)cc2)no1	i	i	i	i	i
Oc1c(Br)cc(Br)cc1CNc1ccc(F)cc1	i	-39	i	i	i
COc1ccccc1N1N=C(C(=O)c2ccccc2)C2C(=O)N(c3ccc(Br)cc3)C(=O)C21 (stereo not given)	i	i	i	46	i
CCOC(=O)c1c(-c2ccc3ccccc3c2)csc1NC(=O)CCCC(=O)O	i	-55.9	i	i	i
CCN(c1ccccc1)S(=O)(=O)c1ccc(Cl)c(NC(=O)COC(=O)c2ccc(O)cc2)c1	i	i	i	i	i
COc1ccccc1CN1C[C@@H]2C[C@@H](c3[nH]c4c(C)cccc4c3C)N3CCC[C@@]23C1=O	i	i	32	44	i
Cc1ccc(C)c(NC(=O)CN2C(=O)CCc3cc(S(=O)(=O)N4CCCCC4)ccc32)c1	i	i	i	i	i
CCCCN(CC)C(=O)CSc1nc2c(sc3ccccc32)c(=O)n1CCc1ccccc1	i	i	i	i	i
O=C(Nc1cccc(Cl)c1)Nc1cccc(Cl)c1	i	-49	i	i	i
SMILES	TRHR agonist	D1 antag	D1 PAM	D1 ag	TRHR PAM
COc1ccc(-c2nc(Cn3c(=O)cc(-c4ccccc4)c4c(C)nn(C)c43)c(C)o2)cc1OC	i	i	i	i	i
COc1ccccc1CC(=O)Nc1ccc2nc(Nc3cccc(C(F)(F)F)c3)cc(C)c2c1	i	i	i	i	i
CC(=O)c1c(C)n(-c2cccc(Cl)c2)c2ccc(O)cc12	i	i	i	i	i
COc1cc(/C=C/c2nc3cc(Cl)ccc3c(=O)n2-c2ccc(C)cc2C)cc(OC)c1OC	i	-44	i	i	i
CCOc1ccc(NS(=O)(=O)c2ccc(C(=O)N3CCCCCC3)cc2)cc1	i	i	i	59.3	i
O=C(NCCCN1CCCCCC1)c1ccc(CS(=O)(=O)Cc2ccccc2F)o1	i	i	i	i	i
Cc1cccc(-n2ncc3c(NCc4ccccc4)ncnc32)c1	i	-89	i	i	i
CC(C)(C)c1cc(C(F)(F)F)nc(SCCCNC(=O)c2ccco2)n1	i	-38	i	i	i
